# Screens: PubChem, National Center for Advancing Translational Sciences (NCATS)
# ERK EGF block = EGF-driven ERK pathway inhibition. HEK293-V1b, EGF-stimulated phospho-ERK AlphaScreen. AID 1454. Potency, µM (doses to about 11.5 µM), for the others: at the top dose activity change, negative = inhibition, actives largely listed as inhibitors. 0.41% of 130,000 active;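 note: plate controls were stimulated vehicle wells for no effect and unstimulated vehicle basal for full effect; nearly all actives have a fitted effect of over 55% in size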
#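 Cell line HEK293 (stable V1b), low serum overnight. Pretreatment: compound 30 min, 37C. EGF 25 nM, 5 min. Detection: SureFire AlphaScreen, 5 h RT. AC50 via standard Hill equation.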
# HTT ATP protect = cytoprotection in Huntington HTT-Q103 PC12 cell model; 0.14% of 230,000 active; Potency, µM (titrated, usually from 56.4 µM), for inactives: cytoprotection (ATP increase), most hits filed as activators; PC12 HTT-Q103 induced, cytoprotection, ATP luminescence, 40 h; note: % of control where 0% means no effect; nearly all actives have a fitted effect of over 45% in size
#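 Cells were plated at 1500 per well in phenol red-free DMEM with 5% equine and 5% calf serum. Tebufenozide (100 nM final) and compounds were added, then ATPlite reagent, and luminescence was read.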
# IMPase Li inh = cell-permeable IMPase inhibitors with lithium potentiation | CHO-M1 cells, IP1 TR-FRET (IP-One), carbachol + lithium | Potency, µM (top dose mostly 59.4 µM), for the others: at the highest dose activity, negative = IMPase inhibition, most hits filed as inhibitors | 0.35% of 210,000 active;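 note: IP1 builds up when IMPase is blocked and the TR-FRET signal falls; plate controls were basal vehicle for no effect and high inhibitor control for full effect; nearly all actives have a fitted effect of over 50% in size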
#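 IP1 accumulation measured by competitive TR-FRET in lysed CHO-M1 cells after 30 min compound exposure at 37C, with a small lithium addition to potentiate weak responses. Hill-equation AC50 from ratio and donor-channel data.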
# NPSR antag = blocks cAMP signaling of the human neuropeptide S receptor | Q6W5P4 | Potency, µM (doses to about 38.3 µM), for inactives: top-dose activity change, negative = inhibition, hits mostly inhibitors | CHO-NPSR cells, cAMP TR-FRET, antagonist mode | AID 1461 | 1% of 220,000 active; note: % is set by controls: 0 for no effect and ±100 for the full control effect; nearly all actives have a fitted effect of over 50% in size
# Target sequence (Q6W5P4 whole entry, looked up): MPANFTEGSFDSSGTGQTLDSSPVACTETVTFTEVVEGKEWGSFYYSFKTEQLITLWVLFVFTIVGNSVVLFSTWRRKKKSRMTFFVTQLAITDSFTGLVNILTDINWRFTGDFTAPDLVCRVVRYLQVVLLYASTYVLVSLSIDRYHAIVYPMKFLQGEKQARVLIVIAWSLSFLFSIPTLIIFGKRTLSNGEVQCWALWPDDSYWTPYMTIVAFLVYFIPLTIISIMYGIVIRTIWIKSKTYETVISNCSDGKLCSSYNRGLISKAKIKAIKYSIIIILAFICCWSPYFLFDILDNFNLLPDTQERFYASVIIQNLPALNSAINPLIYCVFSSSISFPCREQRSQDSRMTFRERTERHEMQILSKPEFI
# HttQ103 aggreg = mutant huntingtin aggregation inhibition; PC12 HttQ103-GFP aggregates, Acumen cytometry, 40 h; Potency, µM (highest dose often 46.1 µM), without a hit: top-dose activity change, negative = inhibition, hits mostly inhibitors; 1.1% of 220,000 active; AID 1688; note: % is set by controls: 0 for no effect and ±100 for the full control effect; nearly all actives have a fitted effect of over 60% in size
#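 Using laser scanning cytometry, GFP-positive aggregates were counted after lysis of PC12 cells induced with 100 nM tebufenozide to express HTT exon 1 Q103–GFP. Compounds were tested in titration.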
# An asterisk follows results filed as active; u = inconclusive; x = no result given; ! = a repeat was not active; [ ] = another dose, or the depositor's remark. Rows were chosen to be rich in hits. Some 1.9% of all compounds tested hit in one or more screens of this group. Calls come from the whole dose curve; as a rule, active = well fitted curve in the direction sought with a large enough effect; inconclusive = small, poorly fitted or top-dose-only effect, or another doubt; inactive = no such curve, though single readings can be large; an effect the other way counts as inactive or inconclusive. Potency is the fitted concentration of half-maximal effect.
SMILES,ERK EGF block,HTT ATP protect,IMPase Li inh,NPSR antag,HttQ103 aggreg
Cc1ccc(-c2nnc(SCC(=O)N3CCN(c4ccccc4)CC3)o2)cc1,x,-12%[10 µM],11µM*,-9%[7.67 µM],-3%
COc1cccc(CNc2nc(-c3cccnc3)nc3ccccc23)c1,4%,-3%,10%,-15%,-5%
COc1ccc(-n2cc(-c3ccc(Br)cc3)[nH]c2=S)cc1,4%,0%[10 µM],11µM*,-35%,18%
CCOc1ccc(/C(O)=C2/C(=O)C(=O)N(CCOCCO)C2c2ccccc2)cc1 (centres undefined),x,4%[0.074 µM],11µM*,27%[46.1 µM],u
CC(C)OC(=O)NCCOC(=O)Nc1ccc(Cl)c(Cl)c1,5%,26%[10 µM],7%,-17%[46.1 µM],7.1µM*
CSCc1nnc(NC(=O)c2ccc(S(=O)(=O)N(CC(C)C)CC(C)C)cc2)o1,x,-60%,16%[38.3 µM],1%[46.1 µM],10µM*
C1=Nc2ccccc2CN1c1ccccc1,17%,-2%[0.074 µM],0%,16%,-5%
COC(=O)c1cccc2c1-c1ccccc1/C2=N/O,x,22%,31%[38.3 µM],u,10µM*
Cn1c(N)c(C(=O)COC(=O)c2ccc(Cl)nc2)c(=O)n(C)c1=O,-3%,3.2µM*,-8%,4%,-7%
CN1CCN(c2ncc3ncc(=O)n(-c4ccccc4)c3n2)CC1,x,-57%,-13%,x,x
Cn1c(=O)c2c(SCC(N)=O)nc(CC(C)(C)C)nc2n(C)c1=O,x,21%[10 µM],22%[38.3 µM],-11%[46.1 µM],1%
O=c1c(O)c(-c2ccc(O)c(O)c2)oc2ccccc12,-10%,17%[1.9 µM],16%,x,x
COCC(=O)Nc1ccccc1C(=O)Nc1ccc(OC)cc1,x,-85%,32µM*,-16%[46.1 µM],9%
Cc1ccc(/C=N/Nc2ccc3ccccc3n2)o1,u,-164%,-4%,-23%,13µM*
Cc1ccc(C(=O)NNC(=O)Cn2nnc3ccccc32)cc1,5%[57.5 µM],10%[10 µM],x,-3%,11%[9.22 µM]
Cc1ccc(/C=C2\Oc3c(ccc(O)c3CN3CCN(CCO)CC3)C2=O)cc1,-1%,28%,-11%,10µM*,5%
S=C1NC=NC2N=CNC12 (centres undefined),x,-76%,12%,x,-21%
CCOc1cc2[nH]c(=S)n(CCCN3CCOCC3)c(=O)c2cc1OCC,x,-20%[0.074 µM],24%[38.3 µM],-1%[46.1 µM],-18%
O=C(Nc1nc2c(s1)CCCC2)c1ccc(S(=O)(=O)N2CCCc3ccccc32)cc1,1%,-30%[10 µM],2%,-25%,-30%
COc1ccc(CN2CCC(C(=O)N(C)CCc3ccc(OC)c(OC)c3)CC2)c(OC)c1,x,-8%[10 µM],10%[38.3 µM],-6%[46.1 µM],19%
CS(=O)c1nc(-c2ccc(Br)cc2)cc(-c2ccccc2)c1C#N (centres undefined),x,-194%[0.074 µM],28%[38.3 µM],13µM*,u
NS(=O)(=O)c1cccc(NC(=O)CSc2ncnc3ccccc23)c1,-8%[57.5 µM],1%[10 µM],x,-23%,-2%[9.22 µM]
COc1cccc2c(=O)n(CC(=O)Nc3cccc(F)c3)ccc12,x,24%,14µM*,-3%[46.1 µM],10%
O=c1[nH]cnc2c1ncn2C1OC(CO)C(O)C1O (centres undefined),6%,8.9µM*!,-2%,x,-6%
COC(=O)[C@@]1(Cc2ccc(F)cc2)[C@H]2c3cc(C(=O)N4CCCC4)n(CCN4CNCC4=O)c3C[C@H]2CN1C(=O)c1ccccc1,0%,13%,-4%,x,x
